The supplement of paper PMC11417369
In all, about 25,000 sequences were measured (“ln(normalized median fluorescence intensity)”: median about 6.7, highest 2% from about 10 on). The entries come from a sample that favours the highest values as a whole.

The sequences below were run on PfHDP1 homeodomain (GST-tagged) (assay: gcPBM binding intensity (ln(normalized median fluorescence intensity)); higher = stronger DNA binding).
Summary of the method: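 In this array assay, P. falciparum DNA-binding domains with a GST tag, expressed in E. coli, were applied for 1 h to primer-extended double-stranded 36-bp intergenic genomic probes and negative controls on an Agilent 4 × 180k array. Bound protein was visualised with Alexa488 anti-GST antibody at 488 nm. Binding intensity is the highest Masliner-normalised natural-log median intensity across replicate spots of either probe orientation.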

Sequence	gcPBM binding intensity (ln)
AATATACGAAATTGTGCACACATATATTTATGTATG [CACACA_site1510]	10.8
AGTATATATTATATATATATATATATATTATATATG [TGCATGCA_negctrl_site99]	6.59
AATTAAAAAATTTATGCACACTTTAAAAAAAAAAAA [CACACA_site5962]	9.66
TTCTTTTTATTTATATTTTCCCCTCTCTATAGCTAT [XGTACX_negctrl_site102]	7.06
TATGTTATATAATATTGTACACAAAATGGTTTCTAT [XGTACX_site7686]	6.73
TTATAATCCATAATTGCACACAATATATTCATATTT [CACACA_site3916]	10.1
ACTTTTTTGAACAACGTGCACGTATTCATAACAAAA	10.6
ATAAAATATAAAAACGCACACAATTATAAGGGTGTA [CACACA_site177]	6.96
TTTATATTTTTTTTTGCACACTTTAAAAAAATATAT [CACACA_site1146]	9.29
AAAGGTTTGCGTTGTGTGCACAAAATAAATATATAA	10.6
TATATATATATATATTTTTTTTTTTTATGCACATGG [CACACA_negctrl_site1573]	10.1
AAAAAATTAGATTATGCACACACACTAATAAATAAT [CACACA_site8604]	9.67
TTATATTTATAAAATTGTATACCCCTTCTAACTTTC [CACACA_negctrl_site250]	6.7
AACAATAAATTATTATGTACACATATATTATATATA [XGTACX_site4629]	6.47
ACACATAAATGAATAAATAAATAAATATAAATATAA [CACACA_negctrl_site1784]	6.21
TTCGTTCTTTTATGCACACTCAACATATAAATTAAA [CACACA_site1209]	10.1
CACATATACTTCTGTGCACACGAATATTTTTCTTCT [CACACA_site1408]	11.2
ACATATAAATGATATGTACACACATTTATATATATA [CACACA_site9152]	7.4
TAATTATTACACGGTATTATATATAATATGTTAAAA [GTGCAC_negctrl_site134]	6.6
TATATCTTAATATTTACACACATGCGCACCCATAAA [CACACA_site5349]	7.52

Sequence	gcPBM binding intensity (ln)
ATTTTACATATTTGCACACATATATTTATATACATA [CACACA_site854]	10.6
TCTTATTAAAATATTTATATAGGTAATCACAATATT [GTGCAC_negctrl_site568]	6.37
ATATTGATACATCCAATACACACTACATATAATGAT [CACACA_site1874]	6.82
TAATATATATAAACATGTACAAATCAAAAACAAAAG [XGTACX_site4076]	7.52
CTATTTTTATATTATTGTACGTTGTTATTATATATA [XGTACX_site1469]	6.79
TATTTTTAACAGTGCACACATAACTTAATTATATGT [CACACA_site2194]	9.55
TATTTTCATTTGCGCGCACACAATAATAATTTTTGG [CACACA_site3525]	8.28
GAAAGAAATAAAGGTGGTACATAAATAAAAACTAAG [XGTACX_site4826]	6.97
TGAATGCTTTTATGCACACGTACAAAAATATTATAT [CACACA_site2668]	10.4
ATGTCAAATTTTTGTGCACACATATATAGTTATTAT [CACACA_site2242]	11.4
TAATATATGTATTGCACACCTATAACCATTATTTCT [CACACA_site1498]	10.5
CATTATAAAAAATAAAAAAGAAATAATTGTATATGC [CACACA_negctrl_site478]	6.62
ATAATTATTCTTATGGTGCACTGAATATACATGTTG [GTGCAC_site9760]	9.5
TGTATATGGTTTGTGCAAAAATTTATTAATGTGTAA [TGCATGCA_negctrl_site374]	10.1
ATATGTAGAAGTAATGCACACATATGTATATATATA [CACACA_site8796]	10.3
ATATATATTATTTCTACACACATATATATAATATGT [CACACA_site3374]	6.9
GTTTTTAGTATTTTTTGTACTTAATACATAGCCTTA [XGTACX_site7318]	6.22
ATTATTACTTTTTGAGTGCACATACACACAGACATA	10
ATATCGTTATTTTTATGTACTAAAATATTTAATTAT [XGTACX_site3516]	7.03
TATATTTAGAATACAATCTTAAAGTTGAAATAAAAT [CACACA_negctrl_site1292]	6.03

Sequence	gcPBM binding intensity (ln)
AAATATTTTTTAATGTGTACATAGAACATATATATA [XGTACX_site3136]	6.59
CAAAAAAAGAAAGCTACACACATTTATGTGCTATAT [CACACA_site2777]	6.72
AATATATATATTAGAGTGCACATAATTATTTGCTAA	8.88
TATAAACATTAAAGGTGTACAATTTAATTTCAATTT [XGTACX_site2944]	6.28
TAATATTACATTTATTGTACTTTGTTTTTATTTTAT [XGTACX_site1605]	6.27
TGCACAAAATTATGCACACACCTAAAATTAATTTTT [CACACA_site5596]	10.8
TATATATCAAAAATATGTACACAGAAATATATATTA [XGTACX_site6997]	6.96
TACATTTTTATTTTTACACACATATTTATTTATATA [CACACA_site6609]	7.06
GTTATATTTTTTTATACACACTGGAATATATAAATA [CACACA_site4282]	6.76
TATATTAAAAAAAAATGTACACATATATATATATAT [XGTACX_site4524]	9.21
TTTTTTTTGTTCATTGTGCACATTGCTTGCATGGAA [GTGCAC_site9693]	10.8
AATGCTATCATTAATGCACACATTTAAAATTAATAT [CACACA_site3548]	10
CATGCTACATCTTATTGTACTTATCTAATGTTAGTA [XGTACX_site1863]	6.75
GAAAAGCATAGATGCACACATATATATATATATATA [CACACA_site2169]	9.77
TTTTTTTTTCTGTATACACACAAAATTTATTTTTTA [CACACA_site2873]	6.68
AATATAAATATTAAAACACACATAAAAAGATTATTA [CACACA_site1764]	6.29
ATTGAATATGTAAATGCACACCAAAAAAAAAAAAAA [CACACA_site9189]	9.61
TTCTGCAGCAATGTTTTTTTTAAATATTTATATGGT [CACACA_negctrl_site1815]	6.51
TAAGATATAAAAAATGTGCACATTAAAGTATTAATT	10.5
